Results reported in paper PMC4336329 (PLoS ONE, 2015).
Hit rate of the full screen: of about 310,000 compounds, about 14,000 (4.5%) showed an effect of 50% or more. The effect is printed as a negative number. This is one part of a sample in which strong results are shown more often than they occur.

Target: human ether-à-go-go-related gene (hERG) potassium channel (human, UniProt Q12809)
Assay: primary screen, population patch clamp on CHO cells stably expressing hERG; higher = less effect of the substance
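Note: peak tail current of the secondary pulse compared with the same well before compound.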

Sequence of human ether-à-go-go-related gene (hERG) potassium channel (Q12809 whole entry, looked up): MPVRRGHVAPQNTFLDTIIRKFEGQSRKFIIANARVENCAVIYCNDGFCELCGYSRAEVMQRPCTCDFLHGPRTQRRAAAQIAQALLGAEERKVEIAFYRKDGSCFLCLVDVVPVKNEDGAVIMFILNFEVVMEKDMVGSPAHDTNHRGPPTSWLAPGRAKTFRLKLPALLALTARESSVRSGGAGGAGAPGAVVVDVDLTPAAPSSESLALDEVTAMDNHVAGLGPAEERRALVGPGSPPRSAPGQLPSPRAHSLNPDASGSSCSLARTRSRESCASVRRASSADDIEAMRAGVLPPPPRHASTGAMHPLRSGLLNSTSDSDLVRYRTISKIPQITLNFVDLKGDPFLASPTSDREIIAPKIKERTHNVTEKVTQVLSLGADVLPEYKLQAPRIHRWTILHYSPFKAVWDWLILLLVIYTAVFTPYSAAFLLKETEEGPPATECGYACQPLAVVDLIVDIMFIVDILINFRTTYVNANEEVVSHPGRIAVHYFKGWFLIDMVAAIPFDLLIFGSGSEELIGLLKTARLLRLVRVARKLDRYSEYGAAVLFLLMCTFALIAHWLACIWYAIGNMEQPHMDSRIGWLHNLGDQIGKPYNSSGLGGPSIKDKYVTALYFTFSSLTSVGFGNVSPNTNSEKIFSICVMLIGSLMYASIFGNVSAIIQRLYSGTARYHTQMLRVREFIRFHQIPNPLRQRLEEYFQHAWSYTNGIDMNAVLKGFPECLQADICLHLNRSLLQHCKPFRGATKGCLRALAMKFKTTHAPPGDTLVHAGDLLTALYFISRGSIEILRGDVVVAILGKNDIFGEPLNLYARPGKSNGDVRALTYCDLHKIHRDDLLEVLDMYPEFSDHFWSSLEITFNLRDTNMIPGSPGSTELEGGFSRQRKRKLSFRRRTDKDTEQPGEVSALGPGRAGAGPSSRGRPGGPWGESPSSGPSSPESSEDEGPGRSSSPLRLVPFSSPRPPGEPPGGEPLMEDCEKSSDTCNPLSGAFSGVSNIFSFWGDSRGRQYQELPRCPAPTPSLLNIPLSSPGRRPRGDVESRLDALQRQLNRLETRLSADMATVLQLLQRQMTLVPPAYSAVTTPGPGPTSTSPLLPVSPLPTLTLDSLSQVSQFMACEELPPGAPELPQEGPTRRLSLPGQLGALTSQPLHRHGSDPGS

Point of comparison: `Cc1ccc(SCC(=O)OCC(=O)N(C)C2CCS(=O)(=O)C2)cc1C` (centres unmarked), “hERG current change (%, negative = inhibition) at 10uM” value -11.5%. Against it:
- COc1cc(OC)nc(Oc2ccccc2C(=O)Oc2cccc(C)c2)n1 — higher, 7.95%
- CC1=NN(C(=O)c2ccc(Cl)cc2)C(O)(c2ccccc2)C1 (centres unmarked) — higher, 22%
- COc1ccccc1C(=O)N(C1=NC(C)CS1)c1ccc(Cl)cc1 (centres unmarked) — higher, 7.94%
- Cc1cc(C)c(C#N)c(N2CCCC2)n1 — higher, 5.67%
- COCCCNC(=O)c1ccc(CS(=O)(=O)c2ccc(Br)cc2)o1 — lower, -14.3%
- COC(=O)C1=C(C(=O)OC)[N+]2=C3N(C(=O)NC2(C)C)[C@H](CO)C[C@@]32c3ccccc3N(Cc3ccccc3)[C@@H]12 — higher, -11.2%
- CCOc1ccc(CCNC(=O)CN(C)S(=O)(=O)c2cccs2)cc1OCC — higher, 10.2%
- CC(=O)Nc1cccc(NC(=O)CSc2nnc(NC(=O)c3ccco3)s2)c1 — higher, 4.45%
- COc1cc(CN2CCCC(C(=O)Nc3ccccc3Oc3cccnc3)C2)ccc1F (centres unmarked) — lower, -39%
- O=C(Nc1ccccc1Oc1cccnc1)C1CCCN(C/C=C/c2ccc(F)cc2)C1 (centres unmarked) — lower, -76.9%
- O=C(Nc1ccccc1Oc1ccccc1)C1CC1 — higher, 12.2%
- O=C(Nc1ccccc1Oc1cccnc1)C1CCCN(C/C=C/c2ccccc2)C1 (centres unmarked) — lower, -76.9%
- O=C(Nc1ccccc1Oc1ccccc1)C1CCCC1 — higher, 6.32%
- CCN(CC)C(=O)C1CCCN(C/C=C/c2ccccc2)C1 (centres unmarked) — lower, -40.8%
- O=C(Nc1ccncc1)c1ccc([N+](=O)[O-])cc1Cl — higher, -3.15%
- O=C(O)C1CC=C(Cl)CC1C(=O)NCc1ccccc1 (centres unmarked) — higher, 6.61%
- COc1ccc(C(=O)NC2=C(C#N)CCC2)cc1OC — higher, 9.08%
- NC(=O)NC(CC(=O)N1CCc2ccccc2C1)c1ccc(Cl)cc1 (centres unmarked) — higher, 2.09%
- COC(=O)[C@H](CCSC)NC(=O)Nc1ccc(C)cc1 — higher, 11.6%
- COC(=O)[C@H](CCSC)NC(=O)Nc1ccc(OC)c(Cl)c1 — higher, -6.64%
- COC(=O)[C@H](CCSC)NC(=O)Nc1ccc(C)c(C)c1 — lower, -83.6%
- C[N+](C)(C)CCN(Cc1ccc(Cl)cc1)c1ccccn1.[I-] — lower, -14.4%
- CN(C)CCN(Cc1ccc(Cl)cc1)c1ccccn1.Cl — lower, -74.4%
- CC(C)(Oc1ccc(Cl)cc1)C(=O)N(Cc1ccccc1)c1ccccn1 — higher, -7.15%
- CN(C)CCN(Cc1ccccc1)c1ccccn1.Cl — lower, -48.6%
- COc1ccc(CN(CCN(C)C)c2ccccn2)cc1.O=C(O)/C=C\C(=O)O — lower, -38.5%
- CC[N+](C)(C)CCN(Cc1ccc(Cl)cc1)c1ccccn1.[Br-] — lower, -68.6%
- CCCCCc1ccc(-c2ccc(OC)cc2)nc1 — higher, 19.7%
- O=C(COc1ccc(Cl)cc1)N(Cc1ccccc1)c1ccccn1 — lower, -36%
- CCCCCCCCCCCCCCCC[N+](C)(C)CCN(Cc1ccc(OC)cc1)c1ncccn1.[Br-] — lower, -75%
- Nc1nc(-c2ccco2)nn1C(=O)CCc1ccccc1 — higher, -0.902%
- CCCOc1ccccc1C(=O)N1CCNC(=O)C1CC(=O)OC(C)C (centres unmarked) — higher, 0.716%
- CCOC(=O)N1CCN(S(=O)(=O)c2cc(Cl)c(OC)cc2Cl)CC1 — higher, 4.96%
- CCN(CC)S(=O)(=O)c1ccc2[nH]c(=O)cc(C(=O)NCC3CCCO3)c2c1 (centres unmarked) — higher, -10.3%
- COc1ccc(NC(=O)c2ccc(NC(=O)COC(=O)CC(NC(=O)c3ccccc3Cl)c3ccccc3)cc2)cc1 (centres unmarked) — higher, -2.55%
- CCC(=O)Nc1nc(CC(=O)Nc2ccccc2)cs1 — higher, 18.2%
- COc1ccc(CC(=O)N2CCN(c3ccccn3)CC2)cc1 — higher, 7.79%
- CCn1c(CNC(=O)c2ccco2)nnc1SCC(=O)Nc1cc(F)ccc1C — higher, -0.0602%
- Cn1c(CNC(=O)c2ccco2)nnc1SCC(=O)Nc1ccc(Br)cc1F — lower, -43.4%
- CCn1c(CNC(=O)Cc2ccc(OC)cc2)nnc1SCC(=O)Nc1nccs1 — higher, -5.75%
- CCn1c(CNC(=O)COc2ccc(C(C)C)cc2)nnc1SCC(=O)Nc1cc(F)ccc1C — lower, -65.7%
- CCn1c(CCCOc2ccc(Cl)cc2Cl)nnc1SCC(=O)Nc1cc(F)ccc1C — lower, -13.1%
- CCn1c(CNC(=O)COc2ccc(C(C)C)cc2)nnc1SCC(=O)Nc1ccccc1C(C)C — lower, -55.1%
- CCn1c(COc2ccc(C(C)C)cc2)nnc1SCC(=O)Nc1nccs1 — higher, -7.75%
- CCCCc1nnc(SCC(=O)Nc2nccs2)n1CC — higher, 4.93%
- CCn1c(CNC(=O)COc2c(C)cccc2C)nnc1SCC(=O)Nc1nccs1 — lower, -51.8%
- COc1ccc(C(=O)NCCc2nnc(SCC(=O)Nc3ccccc3C(C)C)n2C)cc1 — lower, -13.3%
- CCn1c(CNC(=O)c2ccco2)nnc1SCC(=O)Nc1cc(C)c(C)cc1Br — lower, -16.6%
- CCn1c(CNC(=O)c2ccco2)nnc1SCC(=O)Nc1ccc(Br)cc1F — lower, -54.8%
- CN(C)S(=O)(=O)c1ccc(Cl)c(C(=O)NC2CCCCCCC2)c1 — higher, 7.33%
- O=C(Cn1nnc(-c2ccncc2)n1)N1CCc2ccccc21 — higher, 15.2%
- CCCc1nc2oc3c(NCc4ccccn4)ncnc3c2c2c1COC(C)(C)C2 — lower, -17.8%
- COc1cccc(CN2CCNC(=O)C2CC(=O)NCCCn2ccnc2)c1 (centres unmarked) — higher, 37.2%
- Cc1cc(=O)[nH]c(/N=C(\N)Nc2cccc3ccccc23)n1 — higher, 11.5%
- NNC(=O)c1ccc(COCC(F)(F)C(F)F)cc1 — higher, 14.5%
- CC(NC(=O)c1cc2cc(Cl)ccc2oc1=N)c1ccccc1 (centres unmarked) — higher, 7.55%
- C#CCNC(=O)[C@H](Cc1ccc(C(=O)c2ccccc2)cc1)NC(=O)OC(C)(C)C — higher, 19.5%
- O=C(COC(=O)c1cc(S(=O)(=O)N2CCOCC2)cs1)c1ccccc1 — higher, -0.734%
- N#C/C(=C\c1cccnc1)c1nc2ccccc2[nH]1 — higher, -10.4%
- CCn1c(CNC(=O)COc2ccc(C(C)C)cc2)nnc1SCC(=O)Nc1ccccc1 — lower, -54.2%
- CCn1c(CNC(=O)COc2ccc(C(C)C)cc2)nnc1SCC(=O)Nc1ccc(F)cc1 — lower, -49.4%
- CCn1c(CNC(=O)COc2ccc(C(C)C)cc2)nnc1SCC(=O)Nc1ccccc1F — lower, -60.1%
- CCn1c(CCNC(=O)c2ccc(OC)cc2)nnc1SCC(=O)Nc1ccccc1F — lower, -22.7%
- CCn1c(CNC(=O)COc2ccc(C(C)C)cc2)nnc1SCC(=O)NC1CCCCC1C (centres unmarked) — lower, -16.8%
- CCn1c(Cc2ccccc2)nnc1SCC(=O)Nc1ccccc1F — higher, -5.46%
- CC1(c2nnc(Cc3ccccc3)o2)CC(c2cccnc2)=NO1 (centres unmarked) — higher, 3.26%
- Cc1ccc(N=C(NO)c2nonc2N)cc1 — higher, 10.1%
- CCOC(=O)c1[nH]c2ccccc2c1NC(=O)C1CCCC1 — higher, 3.28%
- O=C(/C=C/c1ccccc1Cl)Nc1ccncc1 — higher, -3.65%
- Cc1cc(NC(=O)CSCC(=O)NCc2cccc(C(F)(F)F)c2)no1 — lower, -18.7%
- O=C(O)CCC(=O)N1CCc2cc(S(=O)(=O)NC3CCCc4ccccc43)ccc21 (centres unmarked) — higher, -5.02%
- [Cl-].c1ccc(C[n+]2c(-c3ccccc3)csc2Nc2ccccc2)cc1 — higher, 19.6%
- Cc1cc(SCC(=O)OCC(=O)N2CCN(C(=O)c3ccco3)CC2)c(C)cc1Br — lower, -50.2%
- Cc1cc(SCC(=O)OCC(=O)N(C)C2CCS(=O)(=O)C2)c(C)cc1Br (centres unmarked) — lower, -73.1%
- O=C(CSc1ccccc1F)OCC(=O)N1CCN(C(=O)c2ccco2)CC1 — lower, -27.2%
- Cc1cccc(OCC(=O)OCC(=O)N2CCN(C(=O)c3ccco3)CC2)c1C — lower, -31.8%
- NC(=O)COC(=O)CSc1cccc2cccc(Cl)c12 — higher, 14.8%
- CCOC(=O)N1CCN(C(=O)COC(=O)CSc2cc(C)c(Br)cc2C)CC1 — lower, -38.5%
- Cc1cc(C)c(OCC(=O)OCC(=O)N2CCN(C(=O)c3ccco3)CC2)c(C)c1 — lower, -30.4%
- O=C(COc1ccccc1Br)N1CCN(C(=O)c2ccco2)CC1 — lower, -31.3%
- Cc1cc(Br)cc(Cl)c1OCC(=O)N1CCN(C(=O)c2ccco2)CC1 — lower, -63.3%
- O=C(CSc1cccc2cccc(Cl)c12)OCC(=O)N1CCN(C(=O)c2ccco2)CC1 — lower, -69.2%
- CN(C(=O)COC(=O)CSc1ccc(C(N)=O)cc1[N+](=O)[O-])C1CCS(=O)(=O)C1 (centres unmarked) — higher, -11.4%
- O=C(c1ccco1)c1cn[nH]c1-c1ccc(Cl)cc1O — higher, -8.52%
- C/C(=N\NC(=O)CN(c1ccc(Oc2ccccc2)cc1)S(C)(=O)=O)C(C)(C)C — higher, 7.07%
